{"source": "PubChem BioAssay AID651692", "about": "(Broad Institute, 2012)", "note": "Results with a measured potency or affinity are listed apart. Unmarked numbers belong to inactive results.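 The calls were made as follows: active = fitted half-maximal concentration for loss of cell signal no higher than twice the top valid tested concentration; inconclusive = flat curve at 30 to 70% inhibition, or poor fit; inactive = flat within 30%, signal rise, or potency above limit.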"}
{"assay": "MDA-MB-231 cell growth inhibition, dose response, cytotoxicity control for RAD54 inhibitor project, CellTiter-Glo luminescence, cherry-pick (AID 651692);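 also: 0% = median of sample compound wells and -100% = staurosporine control wells; more negative values mean stronger loss of viable cell signal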", "conditions": "MDA-MB-231 viability, 24 h; series mostly up to 26 µM; activity change, negative = growth inhibition: at the top concentration", "units": {"activity change, negative = growth inhibition": "%"}}
{"compound": "c1ccc(CNc2c3ccccc3nc3ccccc23)cc1", "activity change, negative = growth inhibition": -21}
{"compound": "CC1CCCN(CCCNC(=O)c2cc3c(Cl)nc4ccccc4c3s2)C1", "note": "(stereo not given)", "activity change, negative = growth inhibition": -16.3}
{"compound": "CN(C)CCCNc1nc(-c2ccccc2)nc2ccccc12", "activity change, negative = growth inhibition": 4.91}
{"compound": "COc1cc2[nH]c3c(=O)n(CCN(C(C)C)C(C)C)cnc3c2cc1OC", "activity change, negative = growth inhibition": 14}
{"compound": "CCOC(=O)c1cnc2c(Cl)cccc2c1NCCCN1CCOCC1", "activity change, negative = growth inhibition": 8.64}
{"compound": "COc1ccccc1C(=O)C(O)c1ccccc1OC", "note": "(stereo not given)", "activity change, negative = growth inhibition": 2.24}
{"compound": "OC1CCCN(Cc2c3ccccc3cc3ccccc23)C1", "note": "(stereo not given)", "activity change, negative = growth inhibition": 7.86}
{"compound": "Cc1ccc(Nc2cc(C)nc3c(C)cccc23)cc1", "activity change, negative = growth inhibition": -0.834}
{"compound": "Oc1ccc(Nc2ccnc3cc(Cl)ccc23)cc1", "activity change, negative = growth inhibition": -1.5}
{"compound": "COc1ccc(CCNC(=O)c2cc3c(=O)n4ccccc4nc3n(CCCN3CCOCC3)c2=N)cc1OC", "activity change, negative = growth inhibition": 7.19}
{"compound": "NCc1csc(Nc2nncc3ccccc23)n1", "activity change, negative = growth inhibition": 9.15}
{"compound": "COc1ccc(Nc2nc(NCC3CCCO3)c3ccccc3n2)c(OC)c1", "note": "(stereo not given)", "activity change, negative = growth inhibition": 6.96}
{"compound": "CN(C)CCCN(C(=O)c1ccco1)c1nc(-c2ccc(Cl)cc2)cs1", "activity change, negative = growth inhibition": -20.6}
{"compound": "CCOCCCn1c(=N)c(C(=O)NCCN2CCOCC2)cc2c(=O)n3cccc(C)c3nc21", "activity change, negative = growth inhibition": 1.54}
{"compound": "O=S(=O)(c1ccc(-c2nnc(SCc3ccccc3)o2)cc1)N1CCCC1", "activity change, negative = growth inhibition": 0.546}
{"compound": "CC(=O)Nc1ccc2cc3ccc(NC(C)=O)cc3nc2c1", "activity change, negative = growth inhibition": -1.22}
{"compound": "CN(C)CCCNc1ncnc2sc(-c3ccccc3)cc12", "activity change, negative = growth inhibition": -11.5}
{"compound": "CCOC(=O)c1c(NC(C)=O)sc2c(O)c(CN3CCN(CC)CC3)ccc12", "activity change, negative = growth inhibition": 4.29}
{"compound": "Cc1ccc(S(=O)(=O)N2CCOCC2)c(C)c1NS(C)(=O)=O", "activity change, negative = growth inhibition": 1.27}
{"compound": "CCN(CC)CCCNc1nc2cc(OC)c(OC)cc2c2nc(-c3cccnc3)nn12", "activity change, negative = growth inhibition": 9.47}
{"compound": "O=c1c2ccccc2sc2ccc(NCCCN3CCOCC3)cc12", "activity change, negative = growth inhibition": 2.06}
{"compound": "COc1ccc2c(c1)c1ncn(CCN3CCCCC3)c(=O)c1n2C", "activity change, negative = growth inhibition": 3.69}
{"compound": "CC(C)OCC(O)CN1CCN(CCN2C(=O)c3cccc4cccc(c34)C2=O)CC1", "note": "(stereo not given)", "activity change, negative = growth inhibition": 1.81}
{"compound": "CN1CCC[C@H]1CCNc1ccc2c(=O)c3ccccc3n(C)c2c1", "activity change, negative = growth inhibition": 3.73}
{"compound": "c1cncc(Nc2c3ccccc3nc3ccccc23)c1", "activity change, negative = growth inhibition": 10.5}
{"compound": "c1ccc2c(c1)[nH]c1c(N3CCN(C4CCCCC4)CC3)ncnc12", "activity change, negative = growth inhibition": 4.07}
{"compound": "COc1ccc(Nc2c3ccccc3nc3ccccc23)cc1", "activity change, negative = growth inhibition": -8.98}
{"compound": "c1cc2c3c(cccc3c1)C(N1CCCCC1)=N2", "activity change, negative = growth inhibition": 4.52}
{"compound": "Cc1ccc2nc3c(cc(C(=O)NCCN4CCOCC4)c(=N)n3CCCN3CCOCC3)c(=O)n2c1", "activity change, negative = growth inhibition": 3.06}
{"compound": "CCN(CC)CCCNC(=O)c1cc2c(-c3cccc(OC)c3)nn(C)c2s1", "activity change, negative = growth inhibition": -1.64}
{"compound": "CN(C)CCCNc1nc2cc(-c3ccccc3)sc2c(=O)n1C", "activity change, negative = growth inhibition": -7.78}
{"compound": "Cc1[nH]ccc2c1[nH]c1cc(=O)ccc12", "activity change, negative = growth inhibition": -0.052}
{"compound": "CCN1CCN(CCCNC(=O)c2cc3cc4ccc(OC)cc4nc3o2)CC1", "activity change, negative = growth inhibition": 7.08}
{"compound": "CN1CCN(c2nc(-c3ccccn3)nc3ccccc23)CC1", "activity change, negative = growth inhibition": 2.71}
{"compound": "COC(=O)c1c(NC(=O)c2ccc(S(=O)(=O)N3CCOCC3)cc2)sc2c1CCN(C(C)C)C2", "activity change, negative = growth inhibition": 10.1}
{"compound": "COc1ccc(-c2cc(NC=O)c3ncc(-c4cccc(C(=O)NCCN(C)C)c4)n3c2)cn1", "activity change, negative = growth inhibition": -14}
{"compound": "CCN1CCCC1CNC(=O)c1cc2c(-c3cccc(OC)c3)nn(C)c2s1", "note": "(stereo not given)", "activity change, negative = growth inhibition": -0.025}
{"compound": "CC1CCN(CCCNC(=O)c2cc3c(Cl)nc4ccccc4c3s2)CC1", "activity change, negative = growth inhibition": -10.9}
{"compound": "COc1ccc2oc3cc(NCCN(C)C)ccc3c(=O)c2c1", "activity change, negative = growth inhibition": 4.37}
{"compound": "CCN1CCc2c(sc(NC(=O)c3ccc(C(=O)c4ccccc4)cc3)c2C(N)=O)C1", "activity change, negative = growth inhibition": -14.2}
